# According to PubChem BioAssay (NCI):
# This is part of a sample that, as a whole, favours compounds with a hit. Of some 83,000 tested, about 20% had one in any assay.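 48-hour exposure, single concentration, 96-well plates; percent growth endpoint where 0 means no net growth. Active: below 10.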 A number with no mark means an inactive call. The source made the active and inactive calls.
# Test system: HL-60(TB) leukemia
# Experiment: NCI-60 one-dose screen, 48 h (100 = growth as untreated, 0 = no growth, -100 = all killed)
# Settings: 10 µM unless noted
row,Compound,growth
1,O=S(=O)(Nc1ccc(C2CC2)cc1)c1ccc(-c2cnc(C3CC3)o2)cc1,38.9%
2,CSc1ccc(/C(=N/N=C(N)N)c2ccccc2)cc1,-17.1% (active)
3,COc1ccc(NC(=O)CCCCCCNC(=O)C(O)(O)C(F)(F)F)cc1,11.3%
4,N=c1c2cc(-c3ccccc3)oc2ncn1/N=C/c1ccc(Br)cc1,109%
5,CCNC(=O)Oc1ccc(/C(=C(/C)c2ccccc2)c2ccc(OCCN3CCCC3)cc2)cc1,50.7%
6,O=C(CCCCCCN1CC(=O)N2[C@@H](c3ccc(Cl)c(F)c3)c3[nH]c4ccccc4c3C[C@H]2C1=O)NO,85.1%
7,NC1[C@H]2CN(c3cnc(C(=O)Nc4cc(F)cc5cccnc45)cn3)C[C@@H]12 (stereo not given in full),11.5%
8,Cc1cc2nc(C(Cl)Cl)nc(-c3cccs3)n2n1,-25.4% (active)
9,CC[C@@H](CO)Nc1ccc2ncc(C#Cc3cncc(C(=O)Nc4ccc(CN5CCN(C)CC5)c(C(F)(F)F)c4)c3)n2n1,-27.3% (active)
10,NS(=O)(=O)c1cccc(Nc2nc(SCC(=O)c3ccc(Cl)cc3)nc3ccccc23)c1,90.9%
11,C#CCNC1CCC(c2csc(C#C)n2)=C1C (stereo not given),90.6%
12,CCCCCCNC(=O)Oc1ccc(/C(=C(\C)c2ccc(Cl)cc2)c2ccc(OCCN(C)C)cc2)cc1,-8.4% (active)
13,Cc1ccc2c(n1)C(=O)C(Cl)=C(Nc1cccc(C(C)C)c1)C2=O,10.3%
14,O=[N+]([O-])c1ccc(-c2nnc(SCc3ccc(O)c4ncccc34)n2-c2ccccc2)cc1,32.5%
15,CN(C)CCCOc1c2ccccc2nc2c1oc1ccc(Cl)cc12,9.14% (active)
16,Cn1cc(-c2cc(N)n3nc(-c4cn(C)c5ccccc45)cc3n2)c2ccccc21,11.6%
17,CC(=O)NC(C)(C)C(=O)N1CCC[C@H]1C(=O)NC(C)(C)C(=O)N[C@@H](C)C(=O)NC(C)(C)C(=O)N[C@@H](C)C(=O)N[C@@H](CCC(N)=O)C(=O)NC(C)(C)C(=O)N[C@H](C(=O)NC(C)(C)C(=O)NCC(=O)N[C@@H](CC(C)C)C(=O)NC(C)(C)C(=O)N1CCC[C@H]1C(=O)N[C@H](C(=O)NC(C)(C)C(=O)NC(C)(C)C(=O)N[C@@H](CCC(N)=O)C(=O)N[C@@H](CCC(N)=O)C(=O)N[C@H](CO)Cc1ccccc1)C(C)C)C(C)C,95.6% [4.25 µM]
18,CCN(CC)CCn1c2ccc(O)cc2c2sc3cc(OC)ccc3c(=O)c21,16.5%
19,Cc1ccc(S(=O)(=O)N(CC[C@@H]2C[C@H]2c2cc3ccccc3o2)S(=O)(=O)c2ccc(C)cc2)cc1,64.6%
20,COc1cc2nc(Cl)nc(Nc3cccc(C4=Nc5c(N)nc(N)nc5NC(c5ccc(Cl)cc5)C4)c3)c2cc1OC (stereo not given),-30.3% (active)

row,Compound,growth
1,O=C(Nc1cc(Cl)cc(Cl)c1)Nc1nc2ccc([N+](=O)[O-])cc2s1,-50.1% (active)
2,C[C@H](CCC(=O)NCc1ccc(C(=O)Nc2ccccc2N)cc1)[C@H]1CC[C@H]2[C@@H]3[C@@H](O)C[C@@H]4C[C@H](O)CC[C@]4(C)[C@H]3CC[C@]12C,0.73% (active)
3,C#C[C@]1(O)CC[C@H]2[C@@H]3CC=C4c5sc(C6CC6)nc5CC[C@]4(C)[C@H]3CC[C@@]21C,58.8%
4,CNC(=O)c1cc(-c2ccc(NC(=S)Nc3cc(C(F)(F)F)cc(C(F)(F)F)c3)cc2)nc2cccnc12,121%
5,Cc1cnc2nc(NN)[nH]n12,100%
6,O=c1c2cc(-c3ccc(F)cc3F)ccc2n(O)c(=O)n1-c1cccc(C(F)(F)F)c1,-50.2% (active)
7,COc1cccc(N2CCN(c3ncnc4c3[nH]c3ccc(F)cc34)C[C@H]2C)c1,33%
8,COc1ccc(-c2nn3c(-c4ccccc4F)nnc3s2)cc1,47.7%
9,NC(=O)c1c(NC(=O)c2ccc(C3CCCCC3)cc2)sc2c1CCC(=O)C2,7.79% (active)
10,O=C1Nc2ccc(Cl)cc2/C1=C/c1ccc(OCc2ccc(F)cc2)cc1,94.6%
11,O=S(=O)(NCCCNc1nccc(-c2[nH]c(-c3ccccc3)nc2-c2ccc(Cl)c(O)c2)n1)c1ccc(Br)cc1,13.1%
12,COc1cc(OC)cc(-c2cc(-c3c[nH]c4ccccc34)nc(-c3c[nH]c4ccccc34)c2C#N)c1,102%
13,ClC(Cl)c1nc(-c2ccco2)n2nc(-c3ccccc3)cc2n1,-24.4% (active)
14,CCN(CC)c1ccc(/C=N/NC(=O)c2ccc(S(N)(=O)=O)cc2)cc1,2.37% (active)
15,COc1cccc2c1CN(C(=O)c1ccc(O)c(C(=O)N3Cc4ccc(OCCC[P+](c5ccccc5)(c5ccccc5)c5ccccc5)cc4C3)c1)C2,41.3%
16,CCNC(=O)Oc1ccc(/C(=C(/C)c2ccc(Cl)cc2)c2ccc(OCCN3CCCCCC3)cc2)cc1,1.41% (active)
17,CCOC(=O)c1c(NCC(=O)Nc2cccc([N+](=O)[O-])c2)sc2c1CCCC2,1.42% (active)
18,CC(=O)C1=C(C)NC(NNc2ccccc2)=NC1c1ccc([N+](=O)[O-])cc1 (stereo not given),88.3%
19,CCC(=C(c1ccc(OCCN(C)C)cc1)c1ccc(OCCN(C)C)cc1)c1ccc(Cl)cc1,-59.5% (active)
20,NC1=NC2(CCCC2)N(c2ccc(S(=O)(=O)Nc3nccs3)cc2)C(N)=N1,102%
